# A selection: hits, their analogues and other compounds. The true share with any hit is near 32%.
# PostGolgi yeast – growth inhibition of a yeast mutant, post-Golgi transport screen. 0.9% of 98,000 active. inhibition, % at 10 µM. post-Golgi transport phenotypic cell assay. AID 739;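 note: yeast cells grown in 1536-well plates; yeast grown about 18 h at 30C before absorbance read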
# CYP2C9 activ – activators of human CYP2C9. AID 1024. recombinant CYP2C9, luciferin-H conversion, luminescence; stronger effect = higher value; factor 1 = untreated enzyme, 0 = blocked. P11712. activation factor at 5 µM. 1.4% of 96,000 active;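 active = activation factor of 2 or more for CYP2C9 at a 5 µM dose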;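 note: 0 = sulfaphenazole-blocked wells and 1 = vehicle-only wells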
# CYP2C9 inh – blocks human cytochrome P450 2C9; P11712; CYP2C9 Supersomes, luciferin-H conversion, luminescence; inhibition, % at 5 µM; 20% of 96,000 active;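 active = blocking of liver enzyme CYP2C9 beyond about 50% at 5 µM, limit read from the data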
# CYP2C19 activ – activators of human cytochrome P450 2C19; 96,000 tested, under 10 active; activation factor at 5 µM; AID 1025; recombinant CYP2C19, luciferin-H EGE luminescence; stronger effect = higher value; 0 = fully inhibited enzyme, 1 = untreated enzyme;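 active = activation factor of at least 2 at 5 µM in the primary screen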;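 note: 0 = wells with 2.5 mM tranylcypromine and 1 = vehicle-only wells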
# PostGolgi ctrl – growth of the yeast control strain, post-Golgi counter-screen; efflux-deficient yeast background strain, growth absorbance A615, 16 h; inhibition, % at 10 µM; 5% of 98,000 active
# CYP2C19 inhib – inhibitors of human CYP2C19. AID 778. inhibition, % at 5 µM. 21% of 96,000 active. P33261. CYP2C19 Supersomes, luciferin-H EGE luminescence, 30 min;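 active = CYP2C19 inhibition above a set limit at 5 µM in the primary screen, cut at about 50% in these data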;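 note: plate controls were negative control wells for no effect and 2.5 mM tranylcypromine positive control for full effect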
# The depositor's hits bear a star; nt = no result shown. Cut-off read from the data, not from the text of the source, unless noted: active = inhibition above about 30%; inactive = the rest.
SMILES,PostGolgi yeast,CYP2C9 activ,CYP2C9 inh,CYP2C19 activ,PostGolgi ctrl,CYP2C19 inhib
Cc1ccc(-c2nn3c(C)nnc3c3ccccc23)cc1S(=O)(=O)NCCN1CCOCC1,0,0.9,7,1,11,-3
Cc1cccc(C)c1NC(=O)CSc1nnc(-c2ccco2)n1N,-1,0.9,10,0.4,-10,57*
CCNc1nc(SC)nc(N(C#N)CC(=O)OC)n1,1,1.3,-26,1,4,3
Cc1cccc(NC(=S)NC(=O)/C=C/c2ccco2)n1,-8,0.5,55*,0.5,12,50
Cc1ccc(C)c(S(=O)(=O)NCC(=O)Nc2sc3c(c2C(N)=O)CCC(C)C3)c1 (configuration not stated),-8,1,-1,0.8,5,15
Cc1cc(C)c(NC(=O)COc2ccccc2C(=O)Nc2ccc3c(c2)oc2ccccc23)c(C)c1,-7,0,97*,0.6,-5,37
Cc1ccc(NC(=O)NNC(=O)Cn2nc(-c3ccccc3)c(-c3ccccc3)c(C#N)c2=O)cc1,4,0.4,57*,0.8,-1,24
OC(CSc1ccccc1Cl)CN1CCN(c2ccccc2F)CC1 (configuration not stated),-6,0.9,12,0.7,21,33
Cc1ccc(C(=O)CCNc2cccc(Br)c2)o1,18,0.8,16,0.4,7,62*
Cc1ccccc1CN(c1ccc(C(=O)N2CCc3ccccc3C2)cc1)S(C)(=O)=O,-2,0.4,63*,0.5,12,55*
COCCNC(=O)c1c(N)n(CCCn2ccnc2)c2nc3ccccc3nc12,-10,0.1,89*,0.3,4,69*
CC(=O)Nc1ccc(-n2c(C)nc(=O)c(-c3ccccc3)c2C)cc1,-4,1.1,-13,1.1,-10,-7
CC1(C)Cc2c(sc3nc(SCC(=O)N4CCOCC4)nc(N)c23)CO1,6,1.1,-6,1,2,3
O=C1c2ccccc2C2(c3ccccc3)NCCN12 (configuration not stated),-3,0.9,8,0.9,5,8
Nc1ccccc1-c1nnc(SCc2ccccc2F)[nH]c1=O,-5,0.6,39,1,11,1
CCOC(=O)CCn1nc(-c2ccc(Cl)cc2)cc1N,3,0.6,38,0.2,4,79*
CC(C)CCn1c(SCC(=O)c2ccccc2)nc2c1c(=O)[nH]c(=O)n2C,-5,0.3,73*,0.8,19,19
Nc1ccccc1-c1nnc(-c2ccc(-c3ccccc3)cc2)o1,-8,0.6,40,0.8,10,20
Cn1c(=O)c2c(nc(NCc3ccc4c(c3)OCO4)n2Cc2ccccc2)n(C)c1=O,-5,0.3,65*,0.4,18,56*
Cc1ccc(CNC(=O)C23CN(Cc4ccccc4)CC2C(c2ccc([N+](=O)[O-])cc2)=NO3)cc1 (configuration not stated),21,0.7,33,0.4,2,58*
COc1ccccc1Nc1nc(C)cc(C)c1C(N)=O,-4,1.1,-9,1.1,9,-5
O=C(CN1C(=O)C2CC=CCC2C1=O)Nc1nc2ccccc2[nH]1 (configuration not stated),1,1,2,1,7,-5
COC(=O)CSc1nc(N2CCOCC2)c2c(c1C#N)CC(C)(C)N(C)C2,0,0.4,56*,1,20,5
Cc1cccc(N(CC(=O)N2CCOCC2)S(C)(=O)=O)c1C,-4,1.2,-17,1.1,1,-5
CC1CCCCN1S(=O)(=O)c1ccc2c(c1)CCN2C(=O)CCC(=O)O (configuration not stated),3,1,2,0.9,6,10
SMILES,PostGolgi yeast,CYP2C9 activ,CYP2C9 inh,CYP2C19 activ,PostGolgi ctrl,CYP2C19 inhib
COc1ccc(Cl)cc1NC(=O)CN(C(=O)c1ccco1)C1CCCCC1,-1,0.5,48,0.5,41*,46
Cc1cc(Br)c(S(=O)(=O)NCCN2CCOCC2)cc1C,-3,1.1,-14,0.6,13,41
COc1cc(/C=N/NC(=O)c2c(-c3ccccc3)noc2C)ccc1O,4,0.2,77*,0.5,-1,52*
Nc1nnc(SCC(=O)N2CCN(c3ccccc3)CC2)n1-c1ccccc1,1,1.1,-8,1.1,9,-10
O=C(Nc1ccc(Nc2ccccc2)cc1)c1ccco1,-10,0.2,82*,0.3,9,67*
c1coc(-c2nc(-c3ccco3)c(-c3ccco3)nc2-c2ccco2)c1,4,0.8,17,1,4,4
CC(C)(C)C(=O)C(CO)(Oc1ccc(Cl)cc1)n1cncn1 (configuration not stated),99*,0.2,77*,0.1,95*,93*

# Compound activity from PubChem BioAssay.
